SMILES strings stand for the structures. Where “and” joins values, the source holds several entries; their conditions need not be identical. Equal values may be shown once. The source holds several records for some structures; these can differ, active in one and inactive in another. Calls of active or inactive are those of the source. How the source made its calls: active means hit-call score of the fitted dose curve at least 0.9, where 1 is the maximum; inactive means score below 0.9.

These results are taken from PubChem BioAssay (EPA / NIEHS).

The experiment is described as follows: ATG_NFI_CIS: Attagene CIS-FACTORIAL HepG2 Assay for human Nuclear Factor I (NFI) (AID 2282989). The settings on record: HepG2 cis-regulatory reporter, NFI response element transcription; actives raise or lower the signal. Here is the method:
ATG_CIS is a cell-based, multiplexed-readout assay that uses HepG2, a human liver cell line, with measurements taken at 24 hours after chemical dosing in a 24-well plate.ATG_NFI_CIS is one of 52 assay component(s) measured or calculated from the ATG_CIS assay. It is designed to make measurements of mRNA induction, a form of inducible reporter, as detected with fluorescence intensity signals by Reverse transcription polymerase chain reaction (RT-PCR) and Capillary electrophoresis technology.Data from the assay component ATG_NFI_CIS was analyzed into 1 assay endpoint. This assay endpoint, ATG_NFI_CIS, was analyzed with bidirectional fitting relative to DMSO as the negative control and baseline of activity. Using a type of inducible reporter, measures of mRNA for gain or loss-of-signal activity can be used to understand the reporter gene at the transcription factor-level as they relate to the gene NFIA. Furthermore, this assay endpoint can be referred to as a primary readout, because this assay has produced multiple assay endpoints where this one serves a reporter gene function. To generalize the intended target to other relatable targets, this assay endpoint is annotated to the dna binding intended target family, where the subfamily is nuclear factor I.
Human liver HepG2 cells are transiently transfected with multiple reporter transcription units (MRTUs) in 6-well plates using FuGene 6 reagent (Roche; 3 ml FuGene/1 mg DNA). The MRTU constructs are regulated by a cis-regulating element (promoter). […] A major difference between the CIS and TRANS system is that in CIS activities of endogenous TFs are measured, whereas the TRANS assay evaluates changes in activities of exogenous, chimeric NR-Gal4 proteins. […] At the end of 24 hour incubation, total RNA was isolated using TriZol reagent (Invitrogen). The isolated RNA is then reverse-transcribed using oligo(dT) primer and Mo-MLV reverse transcriptase (Invitrogen) with DNAse I (Ambion) treatment for 30 min. The one-tenth of the produced cDNA was amplified by PCR using Taq DNA polymerase (Invitrogen) and two reporter sequence-specific primers. The PCR products were fluorescently labeled by primer extension with 6-arboxyfluorescein (6-FAM) 5'-labeled reporter sequence-specific primer (2 min at 95 C, 20 s at 68 C and 10 min at 72 C) and these products were digested with 5U of HpaI (New England Biolabs) for 2h at 37 C. The fragments were purified using Qiaquick PCR columns (Qiagen), analyzed on an ABI 3130xL genetic analyzer (Applied Biosystems) with peak positions identified by using a set of X-rhodamine (ROX)-labeled MapMarker1000 molecular weight standards (BioVentures). The raw capillary electrophoresis data was processed using Attagraph software (Attagene).
On to `C[C@@H]1C[C@H]2[C@@H]3CCC4=CC(=O)C=C[C@]4(C)[C@@]3(F)[C@@H](O)C[C@]2(C)[C@@]1(O)C(=O)COP(=O)(O)O`, for which the outcome was inactive.

On to `CC(C)CCCCCCOC(=O)CCCCC(=O)OCCCCCCC(C)C`, for which the outcome was inactive.

`COCC(C)O` (stereo not given): the compound was called inactive.

With `CCCCC(CC)COC(=O)CCCCC(=O)OCc1ccccc1` (stereo not given), the outcome was inactive.

For the compound `Oc1cccc(O)c1`, the result was inactive.

Turning to `O=C(OCCOCCOC(=O)c1ccccc1)c1ccccc1`, the outcome was inactive.

With `CCCCC(CC)COC(=O)CCCCC(=O)OCC(CC)CCCC` (stereo not given), the compound was classed as inactive.

On to `CCCCCCCC(=O)O`, for which the call was inactive.

As for `Cc1cc(CCN2CCN(c3nsc4ccccc34)CC2)cc2c1NC(=O)CC2(C)C`, the result was inactive.

Turning to `N#C[C@@H]1CC(F)(F)CN1C(=O)CNC1CC2CCC(C1)N2c1ncccn1` (stereo not given in full), the result was inactive.

On to `CC(C)(C)c1ccc(O)c(C(C)(C)C)c1`, for which the result was inactive.

Broadly, the AC50 is the concentration at which the activity in the assay is half-maximal. Consider `CC(=O)NC1(c2cccc(F)c2)CCN(CC[C@@]2(c3ccc(Cl)c(Cl)c3)CN(c3ccccc3)C(=O)CO2)CC1`, for which the AC50 is 41.7 µM (active).

Regarding `CC(C)(C)c1cccc(C(C)(C)C)c1O`, the AC50 was 159 µM (active).

For the compound `OCCC(F)(F)C(F)(F)C(F)(F)C(F)(F)C(F)(F)C(F)(F)F`, the call was inactive and the half-maximal activity concentration (AC50) is 153 µM (active).

With `CCN(CC)CCNc1ccc(CNC=O)c2sc3ccc(OC)cc3c(=O)c12`, the AC50 was 0.843 µM (active).

For the compound `OC1CCCCC1`, the call was inactive.

For `OCCC(F)(F)C(F)(F)C(F)(F)C(F)(F)C(F)(F)C(F)(F)C(F)(F)C(F)(F)F`, the AC50 is 46 µM (active) and 150 µM (active).

On to `CCC(C)(C)C1CCC(O)CC1` (stereo not given), for which the compound was classed as inactive.

As to `FC(F)(I)C(F)(F)C(F)(F)C(F)(F)C(F)(F)C(F)(F)I`, the call was inactive.

In the case of `O=C(O)c1ccccc1C(c1ccc(O)cc1)c1ccc(O)cc1`, the compound was classed as inactive.

For `CCCOc1sc(C(=O)N2CCC(c3cc(CN)ccc3F)CC2)c(C)c1Br`, the compound was called inactive.

Regarding `CC(=O)CC(C)(C)O`, the call was inactive.

With `OC1CCC(C2CCCCC2)CC1` (stereo not given), the outcome was inactive.

On to `O=C(O)Cc1cc(I)c(Oc2cc(I)c(O)c(I)c2)c(I)c1`, for which the concentration at half-maximal activity (AC50) was 47.9 µM (active) and 17.2 µM (active).

Regarding `C#C[C@]1(O)CC[C@H]2[C@@H]3CCC4=CC(=O)CC[C@@H]4[C@H]3CC[C@@]21C`, the outcome was inactive.

For `CCCOC(=O)c1ccc(O)cc1`, the compound was called inactive.

Regarding `CCCCC[C@H](O)CC(=O)CCc1ccc(O)c(OC)c1`, the outcome was inactive.

As to `Oc1cc2ccccc2c2ccccc12`, the result was inactive.

As for `CN1CCN(c2ccccc2/C=C2\SCCN(c3ccc(Cl)c(Cl)c3)C2=O)CC1`, the compound was classed as inactive.

Consider `COc1cc(CCC(=O)CC(=O)CCc2ccc(O)c(OC)c2)ccc1O`, for which the outcome was inactive.

For the compound `COc1ccc([N+](=O)[O-])cc1N`, the call was inactive.

Turning to `CCCCCCCCCCCCCCCS(=O)(=O)Oc1ccccc1`, the compound was classed as inactive.

`CC(C)(C)c1cc(C(C)(C)C)c(O)c(C(C)(C)C)c1`: the AC50 is 54.2 µM (active) and the compound was called inactive.

As to `COC(=O)CCCCC(=O)OC`, the compound was classed as inactive.

For `CCC(=C(c1ccc(O)cc1)c1ccc(OCCN(C)C)cc1)c1ccccc1`, the call was inactive.

Turning to `CCOC(=O)CC(O)(CC(=O)OCC)C(=O)OCC`, the call was inactive.

In the case of `CC(O)C(=O)O` (stereo not given), the call was inactive.

As to `CN(C)C=O`, the outcome was inactive.
